Some test systems named below: CDK4-cyclinD1; CDK4-cyclinD3; CDK4; CDK5; CDK7; CDK8; CDK9; CDKL1; CDKL2; CDKL3; CDKL5; CHEK1; CHEK2; CIT; CLK1; CLK2; CLK3; CLK4; CSF1R-autoinhibited; CSF1R.
Conditions in all cases: concentration: 1 μM, replicates: in singlicate; n = 1
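Also: KINOMEscan kinase panel screen.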

For `COc1ccc(CSc2nnc(-c3ccc4c(c3)CCO4)o2)cc1`, the “%Inh” value with CDK4-cyclinD1, in the experiment on CDK4-cyclinD3, in the experiment on CDK4, in the experiment on CDK5, in the experiment on CDK7 and in the experiment on CDK8 was 0% throughout. Moreover, the “%Inh” value in the experiment with CDK9, in the experiment with CDKL1, in the experiment on CDKL2, in the experiment with CDKL3, in the experiment on CDKL5 and with CHEK1 was 0% each time. The “%Inh” value in the experiment with CHEK2 was 0%; with CIT it was 0%; with CLK1, 64%; in the experiment with CLK2, 28%; in the experiment with CLK3, 0%; with CLK4, 81%. Also, the entries for the “%Inh” value in the experiment with CSF1R-autoinhibited and with CSF1R were 10% and 0%, respectively.
Regarding `Cc1ccc(NC(=O)Nc2ccccc2F)cc1-c1ccc(C(=O)Nc2ccncc2)cc1` [GSK1398477], the “%Inh” value with CDK4-cyclinD1 is reported as 0%; in the experiment with CDK4-cyclinD3, 0%; with CDK4, 0%; in the experiment on CDK5 it was 5%; in the experiment with CDK7 it was 0%; with CDK8 it was 19%. In addition, the “%Inh” value was 3% in the experiment with CDK9; 7% in the experiment with CDKL1; 30% in the experiment with CDKL2; 0% with CDKL3; 18% in the experiment on CDKL5; 5% in the experiment with CHEK1. Also, the “%Inh” value was 0% with CHEK2; 89% in the experiment with CIT; 16% in the experiment with CLK1; 0% in the experiment on CLK2; 3% in the experiment with CLK3; 40% in the experiment with CLK4. In addition, the “%Inh” value with CSF1R-autoinhibited worked out at 0%; with CSF1R it was 85%.
On to `Cc1ccc(NC(=O)Nc2ccc(Cl)cc2)cc1-c1ccc(C(=O)Nc2ccncc2)cc1` [GSK1398472], for which the “%Inh” value is reported as 0% in the experiment with CDK4-cyclinD1; 10% in the experiment with CDK4-cyclinD3; 2% in the experiment with CDK4; 0% with CDK5; 0% in the experiment on CDK7; 8% in the experiment with CDK8. Besides, the “%Inh” value in the experiment on CDK9 worked out at 0%; in the experiment with CDKL1 it was 3%; in the experiment with CDKL2 it was 19%; with CDKL3 it was 1%; with CDKL5, 0%; with CHEK1, 19%. The “%Inh” value with CHEK2 is 0%; with CIT it was 89%; with CLK1, 32%; with CLK2, 0%; with CLK3 it was 14%; in the experiment with CLK4 it was 42%. Besides, the “%Inh” value in the experiment on CSF1R-autoinhibited was found to be 4%; in the experiment with CSF1R, 87%.
In the case of `O=c1cc(N2CCOCC2)nc2n(Cc3ccccc3F)ccn12` [GSK2297428], the “%Inh” value was 0% in the experiment with CDK4-cyclinD1; 0% in the experiment on CDK4-cyclinD3; 0% in the experiment with CDK4; 0% in the experiment on CDK5; 0% in the experiment with CDK7; 22% in the experiment with CDK8. In addition, the “%Inh” value with CDK9 was 0%; with CDKL1, 0%; in the experiment with CDKL2, 13%; with CDKL3, 0%; in the experiment on CDKL5, 0%; in the experiment on CHEK1 it was 9%. The “%Inh” value with CHEK2 came to 0%; in the experiment on CIT, 18%; with CLK1, 36%; in the experiment on CLK2 it was 0%; in the experiment on CLK3 it was 22%; with CLK4 it was 54%. Moreover, the “%Inh” value with CSF1R-autoinhibited is reported as 7%; in the experiment with CSF1R it was 0%.
As for `c1ccc(-c2ccnc3[nH]ccc23)cc1` [SB-693578], the “%Inh” value in the experiment with CDK4-cyclinD1 is 0%; in the experiment on CDK4-cyclinD3 it was 19%; with CDK4, 22%; in the experiment with CDK5 it was 0%; in the experiment with CDK7, 6%; in the experiment with CDK8 it was 35%. Besides, the “%Inh” value in the experiment on CDK9 turned out to be 0%; with CDKL1 it was 2%; in the experiment on CDKL2, 12%; in the experiment with CDKL3 it was 0%; with CDKL5 it was 9%; in the experiment with CHEK1, 12%. The “%Inh” value in the experiment on CHEK2 stood at 0%; with CIT it was 3%; in the experiment on CLK1, 12%; in the experiment on CLK2 it was 8%; with CLK3, 29%; with CLK4, 5%. Further, the “%Inh” value with CSF1R-autoinhibited came to 47%; with CSF1R, 8%.
For the compound `Fc1ccc(-c2nn3cccc(F)c3c2-c2ccncc2)cc1` [GW475620], the “%Inh” value is on record as 1% in the experiment on CDK4-cyclinD1; 0% in the experiment on CDK4-cyclinD3; 24% with CDK4; 17% in the experiment with CDK5; 0% with CDK7; 15% in the experiment with CDK8. For the same compound, the “%Inh” value stood at 0% in the experiment on CDK9; 0% in the experiment on CDKL1; 14% in the experiment on CDKL2; 0% with CDKL3; 0% in the experiment on CDKL5; 0% with CHEK1. The “%Inh” value is recorded as 0% with CHEK2; 96.3% with CIT; 22% in the experiment with CLK1; 0% with CLK2; 6% in the experiment with CLK3; 26% in the experiment with CLK4. Besides, the “%Inh” value in the experiment on CSF1R-autoinhibited and in the experiment with CSF1R was 0% in each case.
As for `COC(=O)C(Cc1ccccc1)NC(=O)NC1CCN(c2ccnc(Nc3ccc(F)cc3)n2)C1` (centres unmarked) [GSK1379714], the “%Inh” value in the experiment on CDK4-cyclinD1 came to 29%; in the experiment on CDK4-cyclinD3, 0%; in the experiment on CDK4, 5%; with CDK5 it was 0%; with CDK7, 0%; in the experiment with CDK8 it was 48%. Also, the “%Inh” value in the experiment with CDK9 is listed as 0%; with CDKL1, 8%; in the experiment with CDKL2 it was 9%; with CDKL3 it was 0%; in the experiment on CDKL5, 1%; in the experiment with CHEK1 it was 86%. The “%Inh” value in the experiment with CHEK2 is listed as 14%; with CIT, 6%; in the experiment with CLK1 it was 5%; in the experiment on CLK2 it was 0%; with CLK3, 0%; in the experiment with CLK4, 13%. In addition, the “%Inh” value in the experiment with CSF1R-autoinhibited was 35%; in the experiment on CSF1R, 1%.
Consider `Cc1nccc(-c2c(-c3ccc(F)cc3)ncn2CCCN2CCOCC2)n1.Cl` [SB-282975], for which the “%Inh” value in the experiment with CDK4-cyclinD1 worked out at 14%; in the experiment on CDK4-cyclinD3, 33%; in the experiment with CDK4 it was 18%; in the experiment with CDK5, 3%; in the experiment on CDK7 it was 27%; with CDK8 it was 39%. For the same compound, the “%Inh” value with CDK9 is on record as 100%; in the experiment with CDKL1, 34%; with CDKL2, 20%; in the experiment on CDKL3, 12%; in the experiment with CDKL5, 0%; with CHEK1, 7%. The “%Inh” value with CHEK2 worked out at 14%; in the experiment on CIT, 21%; in the experiment with CLK1 it was 21%; in the experiment on CLK2, 5%; with CLK3, 18%; in the experiment on CLK4, 0%. The “%Inh” value with CSF1R-autoinhibited and in the experiment with CSF1R was 0% each time.
For the compound `COc1ccc2cc(-c3nc(-c4ccccc4C(C)C)[nH]c3-c3ccncc3)ccc2c1` [SB-660566], the “%Inh” value amounted to 0% in the experiment with CDK4-cyclinD1; 19% with CDK4-cyclinD3; 9% with CDK4; 0% with CDK5; 0% in the experiment on CDK7; 0% in the experiment on CDK8. Also, the “%Inh” value in the experiment with CDK9 stood at 0%; in the experiment with CDKL1 it was 0%; in the experiment on CDKL2, 9%; in the experiment on CDKL3 it was 0%; in the experiment with CDKL5 it was 37%; in the experiment with CHEK1 it was 4%. The “%Inh” value is reported as 0% in the experiment on CHEK2; 28% with CIT; 12% in the experiment on CLK1; 0% with CLK2; 0% in the experiment with CLK3; 0% in the experiment with CLK4. In addition, the “%Inh” value came to 0% in the experiment on CSF1R-autoinhibited and 8% with CSF1R.
With `COc1cc2ncnc(Nc3cccc(Br)c3)c2cc1OC.Cl` [GI230329], the “%Inh” value was found to be 36% in the experiment with CDK4-cyclinD1; 0% in the experiment on CDK4-cyclinD3; 42% in the experiment on CDK4; 0% in the experiment with CDK5; 0% with CDK7; 0% in the experiment on CDK9. Further, the “%Inh” value in the experiment on CDKL1 is on record as 14%; in the experiment on CDKL2, 24%; with CDKL3, 0%; in the experiment on CDKL5, 0%; with CHEK1, 0%; with CHEK2 it was 54%. Besides, the “%Inh” value in the experiment with CIT turned out to be 53%; in the experiment on CLK1 it was 31%; in the experiment on CLK2, 0%; in the experiment on CLK3 it was 0%; with CLK4 it was 15%; in the experiment with CSF1R-autoinhibited it was 44%. The “%Inh” value in the experiment with CSF1R amounted to 4%.
For the compound `CNc1nc(-c2ccc3c(N)n[nH]c3c2)cc(N2C[C@@H](C(=O)Nc3ccccc3)CC[C@H]2C)n1` [GSK2298859], the “%Inh” value in the experiment on CDK4-cyclinD1 amounted to 0%; with CDK4-cyclinD3, 2%; in the experiment on CDK4 it was 25%; in the experiment on CDK5, 0%; with CDK7, 0%; in the experiment with CDK8, 7%. For the same compound, the “%Inh” value in the experiment on CDK9 was found to be 0%; in the experiment on CDKL1, 3%; in the experiment with CDKL2 it was 0%; with CDKL3, 0%; in the experiment on CDKL5, 1%; in the experiment on CHEK1, 0%. Further, the “%Inh” value in the experiment on CHEK2 was 11%; in the experiment on CIT, 89%; with CLK1 it was 33%; in the experiment on CLK2 it was 68%; in the experiment on CLK3 it was 6%; with CLK4, 43%. In addition, the “%Inh” value in the experiment on CSF1R-autoinhibited turned out to be 0%; in the experiment with CSF1R, 2%.
With `Cc1ccc(NC(=O)c2ccc(Cl)cc2)cc1-c1ccc(C(=O)Nc2ccncc2)cc1` [GSK1398467], the “%Inh” value with CDK4-cyclinD1, in the experiment on CDK4-cyclinD3, in the experiment with CDK4, in the experiment with CDK5, in the experiment on CDK7 and with CDK8 was 0% throughout. Also, the “%Inh” value in the experiment on CDK9 was found to be 0%; in the experiment on CDKL1 it was 13%; in the experiment with CDKL2 it was 20%; with CDKL3, 0%; in the experiment on CDKL5, 0%; with CHEK1, 16%. For the same compound, the “%Inh” value in the experiment with CHEK2 worked out at 0%; with CIT it was 69%; in the experiment on CLK1, 3%; in the experiment with CLK2, 100%; with CLK3, 0%; in the experiment with CLK4 it was 15%. Moreover, the “%Inh” value in the experiment with CSF1R-autoinhibited is 0%; in the experiment with CSF1R, 97.1%.

These data come from publication PMC5540273 (PLoS ONE, 2017).
